Experimental findings from PubChem BioAssay are described below.

Active and inactive are the calls of the source.

A short description of assay [1]: binders of probe aFSTL3 on microarray, primary screen, stem cell growth factor project, biochemical, small-molecule microarray, fluorescence 635/667 (AID 1064).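 Further: measures binding of the biotinylated anti-FSTL3 antibody to printed compounds.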 As to conditions: higher = more signal.
Assay [2] is described as follows: binders from COS7 lysate, DM2A8 probe, primary screen, torsin A project, cell lysate, small-molecule microarray, fluorescence 635/667 (AID 1065). As to conditions: higher = more signal, COS7 lysate expressing mutant human TOR1A.
A short description of assay [3]: binders of probe aFGF2 on microarray, primary screen, stem cell growth factor project, biochemical, small-molecule microarray, fluorescence 635/667 (AID 1067).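 Further: measures binding of biotinylated aFGF2 protein to printed compounds on slides; z-score merges feature fluorescence and signal-to-noise across triplicate slides.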 As to conditions: higher = more signal.
Assay [4] in a line: binders of probe aFGF10 on microarray, primary screen, stem cell growth factor project, biochemical, small-molecule microarray, fluorescence 635/667 (AID 1071).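 Further: score merges 667 nm spot intensity and signal to noise from triplicate slides.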 The settings on record: higher = more signal.
The target of assay [5] is Neurogenic locus notch homolog protein 2 (Homo sapiens) (UniProt Q04721). Nature of the assay: Notch2 binders on small-molecule microarrays, primary screen, biochemical, small-molecule microarray, 635 nm fluorescence, stem cell growth factors (AID 1073). As to conditions: Notch2 binding, higher = more signal.
Assay [6] addresses Pro-neuregulin-1, membrane-bound isoform (Homo sapiens) (UniProt Q02297). The assay can be described thus: NRG1 binders on small-molecule microarrays, primary screen, psychiatric disease protein project, biochemical, small-molecule microarray, fluorescence 635/667 (AID 1075).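 Further: score combines 667 nm spot fluorescence with signal to noise.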 The settings on record: NRG1 binding, 635 nm fluorescence, higher = more signal.
Assay [7] concerns Neuregulin-1 EGF-like domain. Nature of the assay: binders of neuregulin-1 EGF-like domain, primary screen, biochemical, small-molecule microarray, 635 nm fluorescence (AID 1081).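 Further: binding of the protein to compounds printed on small-molecule microarray slides.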 As to conditions: small-molecule microarray binding, higher = more signal.
Assay [8] can be described thus: FRG1 promoter luciferase signal modulators, primary screen, FRG1 inhibition for FSHD, cell-based, C2C12 myotubes, firefly/Renilla luciferase, luminescence (AID 1084). As to conditions: higher = more signal, called active from +8 up or from −8 down.
Assay [9] is described as follows: binders of probe aFST on microarray, primary screen, stem cell growth factor project, biochemical, small-molecule microarray, fluorescence 635/667 (AID 1086).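 Further: score merges 667 nm fluorescence with signal-to-noise of each printed compound spot.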 The settings on record: higher = more signal.
Assay [10] in a line: binders of probe aHhip on microarray, primary screen, stem cell growth factor project, biochemical, small-molecule microarray, fluorescence 635/667 (AID 1087).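 Further: score merges spot fluorescence at 667nm with spot signal to noise ratio.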 The settings on record: higher = more signal.
The test system of assay [11] is PRMT1 (protein arginine N-methyltransferase 1). Nature of the assay: PRMT1 binders on small-molecule microarrays, primary screen, biochemical, small-molecule microarray, 635 nm fluorescence (AID 1088).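 Further: binding of Prmt1 protein to compounds spotted on small-molecule microarray slides.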 As to conditions: small-molecule microarray binding, higher = more signal.
Assay [12] in a line: yeast growth modulation, basal conditions, primary screen, YJM789 clinical isolate, OD600, 24 h (AID 1089).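 Further: growth of clinical yeast isolate S. cerevisiae YJM 789 seeded 1000 cells per well; test concentration not given here.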 The settings on record: S. cerevisiae YJM789 growth, higher = more signal, called active from +8 up or from −8 down.
Assay [13] is described as follows: fission yeast growth modulation, primary screen, strain 972, OD600, 24 h, no modulator (AID 1090).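 Further: basal condition with compound alone and no growth modifier present; test concentration not given here.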 As to conditions: S. pombe 972 growth, higher = more signal, called active from +8 up or from −8 down.
Assay [14] is described as follows: S. cerevisiae growth modulation with rapamycin, primary screen, strain BY4716, OD600, 96 h (AID 1091). Further: test concentration not given here. The settings on record: higher = more signal, called active from +8 up or from −8 down.
For assay [15], the target named is Torsin-1A-interacting protein 2 (Homo sapiens) (UniProt Q8NFQ8). The assay can be described thus: LULL1 binders on small-molecule microarray, primary screen, cell lysate, human LULL1 lysate, 635/667 nm fluorescence (AID 1092).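 Further: score merges per-feature 667 nm fluorescence with signal-to-noise.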 As to conditions: hLULL1 lysate binding, 635 nm fluorescence, higher = more signal.
The nature of assay [16]: E. coli growth modulation, two-sided OD650, primary screen, E. coli filamentation project, strain DRC41, 24 h (AID 1093).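 Further: MC1000 strain lacking acrAB efflux and sulA so SOS filamentation is blocked; test concentration not given here.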 As to conditions: OD650, 24 h, higher = more signal, called active from +8 up or from −8 down.
The nature of assay [17]: small-molecule microarray binders of probe aLefty2, primary screen, biochemical, biotinylated probe, 635/667 nm fluorescence (AID 1094).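 Further: score merges spot fluorescence near 667 nm with spot signal-to-noise ratio.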 The settings on record: higher = more signal.
The subject of assay [18] is Noggin (protein binding on small-molecule microarray). The assay can be described thus: Noggin binders on small-molecule microarray, primary screen, biochemical, 635/667 nm fluorescence (AID 1095).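 Further: score merges 667 nm feature fluorescence with signal to noise over triplicate slides.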 As to conditions: 635 nm fluorescence, higher = more signal.
For assay [19], the target named is Neurogenic locus notch homolog protein 3 (Homo sapiens) (UniProt Q9UM47). The assay can be described thus: NOTCH3 binders on small-molecule microarray, primary screen, biochemical, 635/667 nm fluorescence (AID 1096). The settings on record: NOTCH3 binding, 635 nm fluorescence, higher = more signal.
Assay [20] in a line: small-molecule microarray binders of probe aEGFR, primary screen, biochemical, biotinylated probe, 635/667 nm fluorescence (AID 1097).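 Further: probe is a biotinylated anti-EGFR antibody binding compounds printed on slides; score combines fluorescence near 667 nm and signal to noise of each spot.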 As to conditions: higher = more signal.

Pro-neuregulin-1, membrane-bound isoform (Homo sapiens), sequence (Q02297 whole entry, looked up, the tested form may be a part, canonical isoform): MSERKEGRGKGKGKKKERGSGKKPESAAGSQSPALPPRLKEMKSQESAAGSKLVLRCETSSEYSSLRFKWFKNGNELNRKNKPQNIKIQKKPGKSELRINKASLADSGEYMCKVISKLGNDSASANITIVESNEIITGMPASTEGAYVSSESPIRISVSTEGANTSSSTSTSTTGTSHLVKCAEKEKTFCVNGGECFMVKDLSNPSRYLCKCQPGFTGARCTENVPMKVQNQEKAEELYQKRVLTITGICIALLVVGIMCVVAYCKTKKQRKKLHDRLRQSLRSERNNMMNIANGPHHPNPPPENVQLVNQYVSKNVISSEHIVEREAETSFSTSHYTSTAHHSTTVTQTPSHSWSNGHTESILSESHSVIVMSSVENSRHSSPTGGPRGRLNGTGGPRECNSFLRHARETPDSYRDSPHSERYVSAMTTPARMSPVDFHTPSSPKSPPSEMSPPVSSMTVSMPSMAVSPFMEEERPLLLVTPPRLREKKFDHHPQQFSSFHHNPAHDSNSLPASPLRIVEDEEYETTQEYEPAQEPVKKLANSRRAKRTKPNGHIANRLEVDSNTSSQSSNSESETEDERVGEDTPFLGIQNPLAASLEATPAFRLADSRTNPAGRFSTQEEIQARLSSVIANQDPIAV
Torsin-1A-interacting protein 2 (Homo sapiens), sequence (Q8NFQ8 whole entry, looked up): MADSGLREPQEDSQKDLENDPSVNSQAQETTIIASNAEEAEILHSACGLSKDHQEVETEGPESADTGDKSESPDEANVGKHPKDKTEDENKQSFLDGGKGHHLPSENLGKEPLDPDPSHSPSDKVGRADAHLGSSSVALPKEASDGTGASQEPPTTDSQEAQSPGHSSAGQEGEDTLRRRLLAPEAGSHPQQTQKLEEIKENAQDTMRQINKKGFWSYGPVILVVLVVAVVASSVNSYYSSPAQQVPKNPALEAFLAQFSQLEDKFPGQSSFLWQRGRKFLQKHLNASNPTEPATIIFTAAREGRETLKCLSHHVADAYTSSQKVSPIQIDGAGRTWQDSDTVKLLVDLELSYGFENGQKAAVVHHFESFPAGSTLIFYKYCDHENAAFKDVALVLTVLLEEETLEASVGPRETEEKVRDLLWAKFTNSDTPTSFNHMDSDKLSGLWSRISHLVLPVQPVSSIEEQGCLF
Neurogenic locus notch homolog protein 2 (Homo sapiens), sequence (Q04721 whole entry, looked up, canonical isoform): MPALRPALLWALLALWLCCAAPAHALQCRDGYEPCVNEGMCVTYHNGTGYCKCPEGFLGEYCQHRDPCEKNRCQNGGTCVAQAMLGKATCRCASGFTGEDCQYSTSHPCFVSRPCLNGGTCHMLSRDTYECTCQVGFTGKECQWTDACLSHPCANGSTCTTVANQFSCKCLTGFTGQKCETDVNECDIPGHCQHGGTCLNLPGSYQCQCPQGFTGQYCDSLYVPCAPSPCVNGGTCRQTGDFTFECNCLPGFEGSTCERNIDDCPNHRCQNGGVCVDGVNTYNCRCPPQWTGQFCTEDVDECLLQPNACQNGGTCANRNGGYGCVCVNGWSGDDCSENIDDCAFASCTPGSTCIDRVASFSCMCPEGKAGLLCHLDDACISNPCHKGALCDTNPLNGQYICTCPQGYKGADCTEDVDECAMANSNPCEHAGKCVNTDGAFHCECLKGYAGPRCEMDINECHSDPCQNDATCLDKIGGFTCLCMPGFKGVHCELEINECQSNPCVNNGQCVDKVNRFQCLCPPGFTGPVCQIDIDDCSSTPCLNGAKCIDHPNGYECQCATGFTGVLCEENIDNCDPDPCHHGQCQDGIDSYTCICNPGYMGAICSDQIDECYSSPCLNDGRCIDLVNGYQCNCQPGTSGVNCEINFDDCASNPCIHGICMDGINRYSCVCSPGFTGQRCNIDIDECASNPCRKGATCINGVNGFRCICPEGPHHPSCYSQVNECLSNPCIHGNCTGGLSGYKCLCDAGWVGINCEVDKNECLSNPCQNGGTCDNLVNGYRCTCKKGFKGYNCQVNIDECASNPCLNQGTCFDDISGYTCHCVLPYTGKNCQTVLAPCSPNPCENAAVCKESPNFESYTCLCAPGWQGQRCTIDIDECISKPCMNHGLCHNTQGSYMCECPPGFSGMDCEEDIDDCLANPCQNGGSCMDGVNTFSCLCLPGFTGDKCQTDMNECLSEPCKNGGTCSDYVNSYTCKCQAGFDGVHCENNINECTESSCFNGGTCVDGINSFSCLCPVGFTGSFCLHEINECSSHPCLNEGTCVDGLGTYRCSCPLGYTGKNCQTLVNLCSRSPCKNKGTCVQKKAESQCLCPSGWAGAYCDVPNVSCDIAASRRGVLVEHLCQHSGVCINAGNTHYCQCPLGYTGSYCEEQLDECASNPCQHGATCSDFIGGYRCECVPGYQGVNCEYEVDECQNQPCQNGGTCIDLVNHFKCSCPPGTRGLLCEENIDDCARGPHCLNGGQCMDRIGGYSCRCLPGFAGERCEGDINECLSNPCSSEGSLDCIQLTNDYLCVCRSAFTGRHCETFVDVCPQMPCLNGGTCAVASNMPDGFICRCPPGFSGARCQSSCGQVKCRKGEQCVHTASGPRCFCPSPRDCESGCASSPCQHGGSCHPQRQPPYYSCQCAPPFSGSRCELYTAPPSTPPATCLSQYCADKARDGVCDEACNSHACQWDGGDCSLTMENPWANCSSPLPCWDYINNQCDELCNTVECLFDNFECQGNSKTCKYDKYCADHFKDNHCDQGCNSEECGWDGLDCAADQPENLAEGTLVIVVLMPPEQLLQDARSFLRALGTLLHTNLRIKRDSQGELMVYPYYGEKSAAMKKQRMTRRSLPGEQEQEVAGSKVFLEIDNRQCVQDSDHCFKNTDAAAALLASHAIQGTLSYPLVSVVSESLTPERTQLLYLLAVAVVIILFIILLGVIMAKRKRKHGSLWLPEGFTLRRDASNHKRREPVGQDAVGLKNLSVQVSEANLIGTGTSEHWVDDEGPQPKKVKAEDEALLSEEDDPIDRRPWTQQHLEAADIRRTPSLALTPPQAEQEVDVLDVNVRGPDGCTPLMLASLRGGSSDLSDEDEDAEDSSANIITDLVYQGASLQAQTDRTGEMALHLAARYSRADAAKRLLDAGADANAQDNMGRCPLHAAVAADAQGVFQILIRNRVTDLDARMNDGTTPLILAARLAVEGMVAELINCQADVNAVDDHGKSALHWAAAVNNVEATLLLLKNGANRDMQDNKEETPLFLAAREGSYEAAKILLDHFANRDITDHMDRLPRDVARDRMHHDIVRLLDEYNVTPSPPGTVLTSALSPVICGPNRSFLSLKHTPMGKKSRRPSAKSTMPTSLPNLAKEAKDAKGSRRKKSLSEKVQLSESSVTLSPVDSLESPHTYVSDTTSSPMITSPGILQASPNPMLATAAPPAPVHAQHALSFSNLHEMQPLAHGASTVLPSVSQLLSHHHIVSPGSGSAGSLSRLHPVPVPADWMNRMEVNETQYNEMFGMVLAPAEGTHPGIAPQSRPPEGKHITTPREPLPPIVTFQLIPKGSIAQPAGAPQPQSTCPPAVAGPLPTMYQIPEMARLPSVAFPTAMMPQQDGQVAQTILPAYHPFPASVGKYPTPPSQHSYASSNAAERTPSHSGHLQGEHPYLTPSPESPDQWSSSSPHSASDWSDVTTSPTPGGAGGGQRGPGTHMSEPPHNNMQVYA

As for `NC(=O)NCC#Cc1ccc2c(c1)[C@]1(C(=O)N2)[C@H](c2ccccc2OCCO)N2[C@H](c3ccccc3)[C@H](c3ccccc3)OC(=O)[C@H]2[C@@H]1C(=O)Nc1nc2ccccc2s1`, the composite z-score was -0.108 in assay [1]; -0.354 in assay [2]; -0.016 in assay [3]; 0.268 in assay [4]; 0.295 in assay [5]; 0.756 in assay [6]. Also, the composite z-score in [7] was 0.176; in [9] it was 0.617; in assay [10], -0.0296; in assay [11], 1.24; in assay [15], 2.49; in assay [17], -0.0416. In addition, the composite z-score was 0.288 in [18], 0.773 in assay [19] and -0.178 in assay [20]. The z-score in assay [8] was 0.169 (inactive); in assay [12], 1.99 (inactive); in assay [13], 1.61 (inactive); in assay [14], 3.78 (inactive); in assay [16], 1.15 (inactive).
Turning to `C=C[C@H](CO[Si](CC)(CC)CC)N(Cc1ccc(OC(C)=O)c(OC)c1)S(=O)(=O)c1ccc(Br)cc1`, the composite z-score was 0.572 in [1]; 1.64 in assay [2]; 0.365 in [3]; 0.326 in assay [4]; -0.156 in assay [5]; 1.27 in assay [6]. The composite z-score was 1.05 in assay [7]; 1.22 in assay [9]; -0.0788 in [10]; 0.87 in assay [11]; 1.6 in [15]; 0.476 in assay [17]. Also, the composite z-score in assay [18] was -0.0715; in assay [19] it was -0.334; in assay [20], 0.0819. Besides, the z-score in [8] is -2.48 (inactive); in assay [12] it was -1.77 (inactive); in assay [13] it was -1.01 (inactive); in assay [14], 0.196 (inactive); in assay [16], 0.415 (inactive).
As for `COC(=O)[C@@]1(Cc2ccccc2)[C@H]2c3cc(C(=O)N4CCCC4)n(Cc4ccc(S(C)(=O)=O)cc4)c3C[C@H]2CN1C(=O)c1ccccc1`, the composite z-score in assay [1] was 1; in [2] it was 0.0844; in assay [3], 0.371; in [4], -0.0015; in assay [5] it was 1.68; in assay [6] it was 1.66. Besides, the composite z-score was 1.31 in [7]; 1.23 in assay [9]; 0.939 in assay [10]; 0.375 in assay [11]; 3.56 in assay [15]; 0.0495 in assay [17]. In addition, the composite z-score in assay [18] came to 0.0689; in [19] it was 1.01; in [20], 0.348. Besides, the z-score in assay [8] was 1.45 (inactive); in [12] it was 0.527 (inactive); in assay [13] it was 0.955 (inactive); in [14] it was 0.671 (inactive); in assay [16], -0.47 (inactive).
As for `COCCCNC(=O)[C@]1(CCC(=O)OC(C)(C)C)N=C(c2ccc(OCCCO)cc2)O[C@@H]1c1ccccc1CN=[N+]=[N-]`, the composite z-score came out at 0.175 in [1]; 1.19 in [2]; 0.042 in assay [3]; 1.27 in [4]; 0.96 in assay [5]; 0.732 in assay [6]. Further, the composite z-score turned out to be 1.41 in assay [7]; 0.728 in [9]; 0.107 in assay [10]; 1.54 in assay [11]; 2.92 in [15]; 0.0894 in assay [17]. For the same molecule, the composite z-score in [18] is 0.33; in [19], 0.89; in assay [20] it was -0.0315. The z-score in assay [8] was 4.82 (inactive); in assay [12], 0.15 (inactive); in assay [13], 0.556 (inactive); in assay [14], -0.78 (inactive); in assay [16] it was -0.613 (inactive).
Turning to `COCCOC(=O)N1C(=O)[C@@]2(c3cc(C#CCC(C(=O)OC)C(=O)OC)ccc31)[C@H](c1ccccc1OCCO)N1[C@H](c3ccccc3)[C@H](c3ccccc3)OC(=O)[C@H]1[C@@H]2C(=O)N1CCN(c2ncccn2)CC1`, the composite z-score in assay [1] was -0.266; in [2] it was 0.273; in [3], 0.137; in [4], 0.432; in [5] it was 0.986; in assay [6], 1.32. The composite z-score in [7] is 1.2; in [9], 0.74; in assay [10] it was 0.03; in assay [11], 1.54; in [15], 3.09; in assay [17], -0.0557. Besides, the composite z-score in assay [18] came out at 1.28; in assay [19], 1.08; in [20], 0.032. Further, the z-score is -0.796 (inactive) in [8]; 2.01 (inactive) in assay [12]; 2.65 (inactive) in [13]; 7.01 (inactive) in assay [14]; 0.998 (inactive) in [16].
As for `COC(=O)[C@@]1(Cc2ccc(OC)cc2)[C@H]2c3cc(C(=O)N4CCCC4)n(Cc4ccc(C)c(F)c4F)c3C[C@H]2CN1C(=O)c1ccccc1`, the composite z-score was 0.77 in [1]; -0.5 in assay [2]; 0.176 in assay [3]; 0.78 in [4]; 1.77 in assay [5]; 1.65 in assay [6]. The composite z-score worked out at 1.31 in assay [7]; 1.78 in assay [9]; 2.12 in assay [10]; 0.998 in assay [11]; 3.52 in [15]; 0.505 in [17]. Besides, the composite z-score in assay [18] is 0.214; in [19], 1.04; in assay [20] it was 0.178. Also, the z-score is 0.352 (inactive) in [8]; 0.57 (inactive) in assay [12]; 1.48 (inactive) in assay [13]; 1.57 (inactive) in assay [14]; 0.107 (inactive) in assay [16].
Turning to `COCCOC(=O)N1C(=O)[C@@]2(c3cc(C#CCC(C(=O)OC)C(=O)OC)ccc31)[C@H](C(=O)Nc1nc3ccccc3s1)[C@H]1C(=O)O[C@H](c3ccccc3)[C@H](c3ccccc3)N1[C@@H]2c1ccccc1OCCO`, the composite z-score in assay [1] is 0.0949; in assay [2], 0.684; in assay [3], 0.0821; in assay [4] it was 0.807; in [5] it was 1.49; in assay [6], 1.48. The composite z-score in assay [7] is 1.24; in assay [9] it was 0.0716; in assay [10], 0.0873; in assay [11], 1.56; in assay [15], 2.78; in [17], -0.0171. The composite z-score was 0.133 in assay [18], 1.11 in assay [19] and 0.0556 in assay [20]. Besides, the z-score was 2.19 (inactive) in assay [8]; 2.48 (inactive) in [12]; 2.08 (inactive) in assay [13]; 3.23 (inactive) in [14]; 0.374 (inactive) in assay [16].
Turning to `Cc1nc2cc(Br)ccc2c(=O)o1`, the composite z-score in assay [1] was -0.296; in assay [2] it was -0.185; in [3], -0.158; in assay [4] it was 0.497; in assay [5], 1.1; in [6], 0.226. Also, the composite z-score in assay [7] is 0.861; in assay [9], 1.04; in assay [10], 0.0383; in assay [11], 0.648; in assay [15], 1.27; in assay [17], -0.082. The composite z-score worked out at 0.198 in assay [18], 1.04 in assay [19] and 0.104 in [20]. In addition, the z-score in assay [8] is 0.845 (inactive); in assay [12], -0.764 (inactive); in assay [13], 0.597 (inactive); in assay [14] it was -1.07 (inactive); in assay [16], -1.07 (inactive).
`O=C1C[C@]2(c3ccc([N+](=O)[O-])cc3)C(=O)N(CC(F)(F)F)c3cc(CO)ccc3[C@H]2N1C1CCCCC1`: the composite z-score in assay [1] is 0.342; in assay [2], -0.819; in assay [3] it was -0.148; in assay [4], -0.91; in assay [5] it was -0.488; in [6], -0.722. Besides, the composite z-score was -1.5 in assay [7]; -0.167 in [9]; -0.226 in assay [10]; 0.137 in [11]; -0.0451 in assay [15]; -0.216 in assay [17]. Besides, the composite z-score in assay [18] was -0.425; in [19] it was -1.41; in assay [20], -0.201. Besides, the z-score in assay [8] was 0.0655 (inactive); in [12] it was 0.926 (inactive); in assay [13] it was -0.378 (inactive); in assay [14], -1.03 (inactive); in [16], 0.685 (inactive).
